Reference: paper PMC4336329 (PLoS ONE, 2015)
Screen size: about 310,000 compounds; about 14,000 (4.5%) showed an effect of 50% or more. The effect is printed as a negative number. The entries come from a sample that favours strong results as a whole.

target: human ether-à-go-go-related gene (hERG) potassium channel (human, UniProt Q12809); assay: primary screen, population patch clamp on CHO cells stably expressing hERG; higher = less effect of the substance
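Further: peak tail current of the secondary pulse compared with the same well before compound.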

Sequence of human ether-à-go-go-related gene (hERG) potassium channel (Q12809 whole entry, looked up): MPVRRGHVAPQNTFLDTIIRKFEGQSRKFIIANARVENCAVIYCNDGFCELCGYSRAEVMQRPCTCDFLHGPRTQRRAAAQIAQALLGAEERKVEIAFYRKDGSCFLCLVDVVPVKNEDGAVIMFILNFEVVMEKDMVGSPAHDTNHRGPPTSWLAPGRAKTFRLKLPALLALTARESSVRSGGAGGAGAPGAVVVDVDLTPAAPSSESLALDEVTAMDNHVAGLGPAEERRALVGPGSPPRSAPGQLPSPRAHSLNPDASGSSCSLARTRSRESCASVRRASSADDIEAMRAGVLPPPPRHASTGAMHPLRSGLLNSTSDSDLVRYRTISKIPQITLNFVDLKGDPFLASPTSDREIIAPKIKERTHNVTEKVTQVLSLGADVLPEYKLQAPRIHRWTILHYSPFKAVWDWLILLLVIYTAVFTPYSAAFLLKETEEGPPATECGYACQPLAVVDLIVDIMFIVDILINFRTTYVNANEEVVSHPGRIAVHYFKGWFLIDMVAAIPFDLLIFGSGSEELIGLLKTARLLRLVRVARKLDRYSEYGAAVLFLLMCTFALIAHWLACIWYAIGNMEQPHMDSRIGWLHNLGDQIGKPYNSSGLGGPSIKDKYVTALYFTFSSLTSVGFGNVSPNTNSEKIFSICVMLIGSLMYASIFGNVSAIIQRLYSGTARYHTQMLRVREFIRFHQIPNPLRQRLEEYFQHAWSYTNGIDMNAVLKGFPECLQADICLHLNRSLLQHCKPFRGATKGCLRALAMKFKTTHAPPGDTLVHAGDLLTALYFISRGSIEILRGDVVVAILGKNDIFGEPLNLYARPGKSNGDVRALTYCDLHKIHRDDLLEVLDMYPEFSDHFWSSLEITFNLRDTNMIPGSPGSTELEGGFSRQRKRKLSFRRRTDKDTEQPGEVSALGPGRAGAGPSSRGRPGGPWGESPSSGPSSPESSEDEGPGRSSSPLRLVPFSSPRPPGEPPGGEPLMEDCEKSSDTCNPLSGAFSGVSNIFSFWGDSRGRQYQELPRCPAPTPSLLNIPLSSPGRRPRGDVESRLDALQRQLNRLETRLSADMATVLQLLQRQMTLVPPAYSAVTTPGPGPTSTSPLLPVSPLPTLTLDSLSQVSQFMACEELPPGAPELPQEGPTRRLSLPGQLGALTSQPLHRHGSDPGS

Compound	hERG current change (%, negative = inhibition) at 10uM
O=C(NCC(=O)N1CCN(c2ccccc2)CC1)c1ccc(Br)o1	-39.9%
CC1CCN(C(=O)COC(=O)c2ccccc2NC(=O)c2ccco2)CC1	-60.9%
COc1ccc(CCNCC(O)COc2ccc(OC)cc2C(C)(C)C)cc1 (centres unmarked)	-38.8%
CCOc1cccc(C(=O)NC(=S)Nc2cccc(C)c2)c1	6.87%
COc1ccc(NC(=O)CN(C)C(=O)c2ccc3c(c2)NC(=O)CS3)cc1	-10.2%
Cc1cccnc1NC(=O)Nc1cccs1	12.4%
CCN1CCN(Cc2cc(Br)ccc2O)CC1	-22.7%
O=[N+]([O-])c1cc(/C=N/O)ccc1Oc1cccc(Cl)c1	-53.7%
O=C(NC1CCCCC1)C(c1ccc(F)cc1)N(CCN1CCOCC1)C(=O)c1ccc(-c2ccccc2)[nH]1 (centres unmarked)	24.4%
COc1cccc(=O)c2c(C)oc(C)c12	3.11%
Cn1c(CO)cnc1SCc1ccc(F)cc1	18.2%
CN(C)/C=C1\C(=O)NN=C1C(F)(F)F	4.44%
CCCCCN(C(=O)CCC(=O)OC(C)C(=O)NC1CCCCC1)c1c(N)n(CCCC)c(=O)[nH]c1=O (centres unmarked)	16.1%
Cc1cc(Br)ccc1NC(=O)c1cnc(N2CCN(c3ccccn3)CC2)c2ccccc12	10%
CC1=C(C(=O)OCc2ccccc2)C(c2ccccc2-c2ccccc2)NC(=O)N1CCCCCC(=O)O (centres unmarked)	-63.1%
CN(C)CCCNc1c2ccccc2nc2ccccc12	-28.8%
Cc1ccc(-c2ccc(=O)n(CCC(=O)NCCN3CCCCC3C)n2)cc1 (centres unmarked)	-58.7%
COc1ccc(OCC(O)CN(C)C(=O)C(C)Oc2ccccc2)cc1 (centres unmarked)	6.31%
COc1ccc(C(c2nnnn2C2CCCCC2)N2CCN(c3ccccc3F)CC2)cc1 (centres unmarked)	12.8%
O=C(NCC1CCN(Cc2ccccc2F)CC1)Nc1cc(F)ccc1F	-59.9%
COc1ccccc1NC(=O)c1ccc([N+](=O)[O-])cc1[N+](=O)[O-]	-19.6%
COCCNC(=O)/C(C#N)=C/c1c(N2CCN(c3ccccc3)CC2)nc2c(C)cccn2c1=O	5.92%
CCCc1[nH]n(-c2ccc([N+](=O)[O-])cc2)c(=O)c1C(C)=NCc1ccncc1	-52.4%
COc1ccc(C(=O)NCCN2CCN(C(=O)c3ccc(OC)cc3)CC2)cc1	-75.2%

Compound	hERG current change (%, negative = inhibition) at 10uM
O=C1N=C(c2ccccc2)S/C1=C\c1cccs1	5.19%
O=C(N1CCN(c2ccc(F)cc2)CC1)C1(c2cccs2)CCOCC1	-33%
CCOc1ccccc1C(=O)Nc1ccc2nc(N3CCN(c4ncccn4)CC3)cc(C)c2c1	-8.08%
Cc1ccccc1NC(=O)c1cccc2nc3ccccc3nc12	13.8%
CCOC(=O)c1[nH]c(C)c(C(=O)OCCN2C(=O)c3ccccc3C2=O)c1C	-1.16%
CC1CCCN(C(=O)Nc2cccc(NC(=O)N3CCCC(C)C3C)c2)C1C (centres unmarked)	0.168%
CC1CCN(CCCNC(=O)CN2C(=O)CSc3ccc(S(=O)(=O)N4CCOCC4)cc32)CC1	6.31%
CCCC[n+]1c2ccccc2cc2ccccc21.[I-]	-32.9%
Nc1nc(CSC(=S)N2CCN(c3ccccc3)CC2)nc(Nc2ccccc2)n1	0.151%
O=C(NCCCN1CCOCC1)c1onc(CSc2ccncc2)c1C(=O)NCCCN1CCOCC1	-5.25%
O=C(CC(=O)N1CCN(c2ccccn2)CC1)Nc1ccc2nc3n(c(=O)c2c1)CCCCC3	-17.9%
CCC(C)NCCOCCOc1cc(C)c(Cl)c(C)c1.O=C(O)C(=O)O (centres unmarked)	-59.2%
O=C(NCC(c1ccco1)N1CCc2ccccc21)c1ccccc1F (centres unmarked)	-19.8%
COc1ccc(CC(=O)Nc2cccc(-c3ccc4nnc(C)n4n3)c2)cc1	-54.1%
Cc1ccc(-c2cc(C(F)(F)F)n3ncc(C(=O)N4CCCCC4c4cccnc4)c3n2)cc1 (centres unmarked)	4.63%
CCOC(=O)CNC(=O)Cn1cnc2sc(C)c(S(=O)(=O)N3CCOCC3)c2c1=O	16.4%
CC(C)(C)c1ccc(C(=O)N2CCC(C(=O)NC3CCCCCC3)CC2)cc1	-40%
CCNC(=O)NC(=O)CSc1nc2ccccc2n1CC(C)C	-4.02%
O=C(Nc1ccccc1)NC1CCN(CCCN2C(=O)c3ccccc3C2=O)CC1	-61.4%
CCOc1ccc(S(=O)(=O)NCCC(=O)NCc2cccnc2)cc1	4.31%
O=C(c1ccccc1[N+](=O)[O-])N1CCCC(C(=O)N2CCCCCC2)C1 (centres unmarked)	10.6%
C=CCn1cccc(C(=O)Nc2ccc(C)cc2)c1=O	-7.96%
O=C(Cn1nc2n(c1=O)-c1ccccc1SC2)N/N=C/c1ccncc1	-1.97%
COc1cc2c(cc1OC)-c1cc(Nc3ccccc3)nc(=O)n1CC2	-64.1%

Compound	hERG current change (%, negative = inhibition) at 10uM
O=C(CSc1nnc(-c2ccccc2)o1)c1nnc(-c2ccccc2)o1	20.1%
CCCN(CCC)CCNC(=O)CCC(=O)Nc1ccc2nc(N3CCN(C)CC3)cc(C)c2c1	17.7%
O=C(O)c1ccccc1C(=O)Nn1cnnc1	10.6%
COCCCNC(=O)/C=C/c1ccc(OCc2c(F)cccc2Cl)cc1	-1.25%
O=C(CCC1CCCN(Cc2ccc(O)c(Cl)c2)C1)NCc1ccccc1F (centres unmarked)	-43.2%
CC(=O)Nc1cccc(NC(=O)C(F)(F)F)c1	21.2%
Clc1ccc(CNc2nnnn2-c2ccccc2)c(Cl)c1	20.7%
CC1(C)C(=O)C=C[C@]2(C)[C@H]3CC[C@@]4(C)[C@H](c5ccoc5)OC(=O)[C@H]5O[C@]54[C@]3(C)[C@H](O)C[C@@H]12	8.63%
CCN(CC)CCCNC(=O)c1cn(CC)c2ccc(S(=O)(=O)N3CCc4ccccc4C3)cc2c1=O	-52.9%
CCc1ccccc1SCc1noc(C(=O)NCC2CCCO2)c1C(=O)O (centres unmarked)	2.36%
O=C(NCCCN1CCOCC1)c1cccc(S(=O)(=O)Nc2ccc(F)cc2)c1	-23.3%
Cn1cc(CNCc2ccccc2OCC(O)CN2CCc3ccccc3C2)cn1 (centres unmarked)	-0.11%
COc1ccc(C2C(C#N)=C(N)N(c3sc4c(c3C#N)CCCC4)C3=C2C(=O)CC(C)(C)C3)cc1 (centres unmarked)	-2.99%
Cc1cc(C(=O)CSc2nc(N)cc(=O)[nH]2)c(C)n1-c1ccc(OC(F)F)cc1	-1.41%
CC(NC(=O)CN1CCCC1)c1ccccc1 (centres unmarked)	21%
CCOc1ccccc1N1CCN(C(=O)CNC(=O)c2sc3ccccc3c2Cl)CC1	17.4%
CCn1c(=O)cc(SCC(=O)NCCCN2CCC(C)CC2)c2ccccc21	-13%
CCC(C(=O)Nc1cc(C)nn1-c1nc(C)cc(C)n1)c1ccccc1 (centres unmarked)	-67.7%
C=CCn1c(SCC(=O)NC2CC2)nc2sc(CC)cc2c1=O	-54.6%
COc1ccc(NC(=O)CNC(=O)Cn2ccc3ccccc3c2=O)c(OC)c1	15%
CN(C)S(=O)(=O)c1ccc(C(=O)Nc2ccccc2OC(F)(F)C(F)F)cc1	-16.6%
C1CCN(Cc2nnnn2C2CCCC2)CC1	11.4%
CCN(CC)C(=O)CSc1nc2c(sc(=S)n2-c2ccccc2)c(=O)n1Cc1ccco1	-78.7%
O=C(c1ccc(Cl)cc1)C1CCCN(Cc2cccc3cnccc23)C1 (centres unmarked)	-44.8%

Compound	hERG current change (%, negative = inhibition) at 10uM
COc1cccc(OCc2cc(C(=O)N3CCN(C(=O)c4ccco4)CC3)no2)c1	-51.7%
CCN(CC(=O)Nc1c(F)cccc1F)C(=O)c1ccc(S(=O)(=O)NCc2ccco2)cc1	8.72%
c1ccc(-c2nnc(OCc3cccnc3)c3ccccc23)cc1	-83.2%
COc1ccc(Cn2c(=N)c(C(=O)NC3CCCCC3)cc3c(=O)n4ccccc4nc32)cc1	-68.9%
O=S(=O)(Nc1cccc2cn[nH]c12)c1ccc(F)cc1	-5.83%
CCn1cc(CN2CCC(n3nccc3NC(=O)c3ccc(OC)cc3)CC2)cn1	-4.16%
CCOC(=O)c1ccccc1NC(=O)c1ccccc1NS(C)(=O)=O	-0.0503%
CCCn1nnc(NC(=O)c2cccc(OCC(C)C)c2)n1	-3.93%
Cc1ccc(OCCC(=O)Nc2ccc(C)c(F)c2)cc1	-50.6%
O=c1c2[nH]c3ccc(F)cc3c2ncn1CC1CCCO1 (centres unmarked)	-16%
COc1ccc(-c2nnc3sc(-c4ccco4)nn23)cc1OC	3.81%
COc1ccccc1CNCc1ccc(C)cc1.O=C(O)C(=O)O	-6.14%
Cc1cccc(OCCCn2c(CO)nc3ccccc32)c1	-32.3%
Cc1ccc(NC(=O)COC(=O)CSCC(=O)Nc2cc(C)on2)c(C)c1	-17.9%
Cc1cccc(OCC(=O)O/N=C(\N)Cc2ccc([N+](=O)[O-])cc2)c1	-32.5%
O=C(CSc1ccccc1)Nc1ccc(N2CCN(c3ccccc3)CC2)c(F)c1	10.9%
COc1cccc(Nc2nnc(Cc3cccnc3)c3ccccc23)c1	-75.8%
O=C(NNc1nc2ccccc2s1)c1ccccc1F	-7.04%
Cn1c(=O)n(Cc2ccccc2)c(=O)c2c1nc1n2CCCN1Cc1ccccc1	-31.1%
Cc1cccc(-c2nc(CSCC(=O)N3CCN(c4ccccn4)CC3)c(C)o2)c1	-41.2%
Cc1nn(C)c(Cl)c1CN1CCCC(CCC(=O)NCc2ccccc2F)C1 (centres unmarked)	-27%
c1ccc(CCN(Cc2ccccc2)Cc2nc(C3CC3)no2)cc1	10.2%
O=S(=O)(c1ccc(Cl)cc1)N1CCN(CCc2ccncc2)CC1	-55.3%
